Assay results published in PubChem BioAssay (NCI).
About 79,000 compounds went through this panel and 15% of them were active in at least one assay; those are over-represented in the sample as a whole. The source made the active and inactive calls. Rule as the data show it: active = growth inhibition above about 70%; inactive = the rest.

How the values were obtained:
[1] = NCI Yeast Anticancer Drug Screen. Data for the rad50 strain (AID 155);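 also: 0% = growth of vehicle-only cultures of the same strain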; conditions: S. cerevisiae rad50 strain growth inhibition; at 50.0 µM; active compounds read high
Outline: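 Vehicle-treated cultures provide the reference for the growth inhibition reported for compound-exposed, repair-deficient yeast.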

[2] = NCI Yeast Anticancer Drug Screen. Data for the mec2-1 strain (AID 157); conditions: S. cerevisiae mec2-1 strain, at 50.0 µM, active compounds read high
Outline: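 Cells of the genetically defined mec2-1 yeast strain are incubated with test compound. Inhibition of growth is calculated against vehicle-treated controls.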

[3] = NCI Yeast Anticancer Drug Screen. Data for the sgs1 mgt1 strain (AID 161);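 also: 0% = growth of cultures given vehicle only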; conditions: S. cerevisiae sgs1 mgt1 strain, at 50.0 µM, active compounds read high
Outline: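 Mutant yeast exposed to compound; growth scored against vehicle-only wells.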

[4] = NCI Yeast Anticancer Drug Screen. Data for the cln2 rad14 strain (AID 165);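 also: 0% = growth equal to vehicle treated cultures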; conditions: S. cerevisiae cln2 rad14 strain, at 50.0 µM, active compounds read high
Outline: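 The screen exposed genetically defined yeast (cln2 rad14) to test compounds and scored growth inhibition relative to vehicle-treated controls.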

[5] = NCI Yeast Anticancer Drug Screen. Data for the bub3 strain (AID 167); conditions: S. cerevisiae bub3 mutant strain, at 50.0 µM, active compounds read high
Outline: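 Mutant yeast screening strain plus compound; vehicle-treated cultures serve as the 0% inhibition reference.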

[6] = NCI Yeast Anticancer Drug Screen. Data for the mlh1 rad18 strain (AID 175); conditions: S. cerevisiae mlh1 rad18 strain growth inhibition; at 50.0 µM; active compounds read high
Outline: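 Compound-treated yeast growth, normalised to vehicle controls. Strain bears defined DNA repair mutations.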

Measured: growth inhibition

COc1ccc2c(c1OC)C(=O)O[C@@H]2[C@H]1c2c(cc3c(c2OC)OCO3)CCN1C
inactive: [1] 5.7% | [2] -28.9% | [3] -27.8% | [4] 6.75% | [5] -7.35%

COC(=O)CC1(C(=O)OC)Oc2ccc(Br)cc2C(=O)N1c1cccc(Cl)c1Cl (stereo not given)
inactive: [1] 52.4% | [2] 13.8% | [3] 46.5% | [4] 40.6% | [5] 52.9%

O=C(O)c1ccc2c([N+](=O)[O-])cccc2n1
inactive: [1] 33.5% | [2] 19.2% | [3] 14.3% | [4] -44% | [5] 1.15%

CCOc1ccc(CN(CCN2CCCCC2)c2ccccn2)cc1
inactive: [1] 26.6% | [2] 9.45% | [3] 23.4% | [4] -7.4% | [5] 11.5% | [6] 24.1%

CCCCCC(=O)NCCCOC
inactive: [1] -20% | [2] 10.8% | [3] -0.35% | [4] -46.4% | [5] -13.7%

O=C(CSc1nc(-c2ccccc2)c(-c2ccccc2)[nH]1)NNC(=S)Nc1ccccc1
inactive: [1] 6.45% | [2] 0.5% | [3] -7.15% | [4] -26.3% | [5] 54.5%

Fc1ccc2nncc(/C=C/c3ccccn3)c2c1
inactive: [1] 41.8% | [2] -3.55% | [3] 4.2% | [4] -16.9% | [5] 24.2%

CC(=O)C1=CCC(C(C)C)C1 (stereo not given)
inactive: [1] 4.2% | [2] -0.9% | [3] -1.2% | [4] -1.3% | [5] 17.1%

CC(/C=N\Nc1ccc([N+](=O)[O-])cc1)=N/N=C(N)N
inactive: [1] 8.35% | [2] -2.9% | [3] 9.55% | [4] -10.9% | [5] 3.1%

Brc1ccccc1C(Nc1nncs1)Nc1nncs1
inactive: [1] 6.6% | [2] -4.35% | [3] -10.7% | [4] -3.1% | [5] -0.25%

S=C1CSc2c(cnc3ccccc23)N1
inactive: [1] -4.05% | [2] -6% | [3] 7% | [4] 18.8% | [5] 18.2%

Cc1ccc2[nH]c(=O)cc(C)c2c1
inactive: [1] 15.2% | [2] -0.45% | [3] 13.8% | [4] 20.2% | [5] 8.15%

CC(C)C(NC(=O)C1CCCN1)P(=O)(O)O (stereo not given)
inactive: [1] 10.1% | [2] 1.7% | [3] 4.55% | [4] -10.8% | [5] 5%

OCCN(CCO)c1ncnc2c1ncn2-c1ccc(CCCl)cc1
inactive: [1] 5.3% | [2] -3.1% | [3] -2.85% | [4] 6.05% | [5] 19%

COc1ccc(NC(=O)CSc2nnc(-c3ccc(NC(C)=O)cc3)o2)cc1
inactive: [1] 22.5% | [2] 2.2% | [3] 35.6% | [4] 22.2% | [5] 36%

CCOC(=O)C12CCCC1(O)N(NC(=O)c1ccccc1)C(C)=C2C(=O)OC (stereo not given)
inactive: [1] 10.8% | [2] 21.6% | [3] 6.3% | [4] -56.5% | [5] 2.95%

Nc1ccc(S(=O)(=O)NC(=O)NCc2ccccc2)cc1
inactive: [1] 0.7% | [2] -5% | [3] 3.5% | [4] -33% | [5] -10.6%

CCN(CC)CCN(C(=O)c1ccc(F)cc1)c1ccccc1N
inactive: [1] -13.2% | [2] -34.1% | [3] -23.6% | [4] -11.9% | [5] 3.85%

COc1ccc(-c2cc(=O)c3c(O)cc(O)cc3o2)cc1Oc1ccc(-c2cc(=O)c3c(O)cc(O)cc3o2)cc1
inactive: [1] 15.6% | [2] -12.2% | [3] -12.3% | [4] 2.35% | [5] -3.7%

O=C1C2C3CC(C4C5C=CC(C5)C34)C2C2C3CC(C12)C1C2C=CC(C2)C31 (stereo not given)
inactive: [1] -19.1% | [2] -15.9% | [3] -24% | [4] 17.8% | [5] -9.15%

CC(C)n1cnc2c(=O)[nH]c(=O)[nH]c21
inactive: [1] -9.55% | [2] -4.55% | [3] 9.25% | [4] -39.8% | [5] -5.2%

CN1C(=S)C2=C(c3ccccc3)N(C)C(=S)C2=C1c1ccccc1
inactive: [1] 6% | [2] -6.15% | [3] 10.5% | [4] 28.9% | [5] -2.3%

C(=C/c1ccccc1)/CN1CCCCC1
inactive: [1] 29.4% | [2] 19.4% | [3] 36% | [4] 11.4% | [5] 37.2%

CNC(=O)n1cnc2ccccc21
inactive: [1] 33.2% | [2] 30.4% | [3] 37% | [4] 13.1% | [5] 60%

C1=N/C=C\C=C/c2ccc[n+](CCCCC[n+]3ccccc3-c3ccccn3)c21
inactive: [2] 63.5% | [4] 63.1% | [5] 36.7%
active: [1] 81.5% | [3] 86.8%

O=C(O)c1cc(-c2ccccc2)nc2cc(Cl)ccc12
inactive: [1] 29.9% | [2] 12.8% | [3] 19.1% | [4] -9.35% | [5] 24.4%

COc1ccc(-c2nc(SCc3ccc(Cl)cc3)[nH]c(=O)c2CCO)cc1
inactive: [1] 32.3% | [2] -7.75% | [3] -4.45% | [4] 3.15% | [5] -3.45%

COc1ccccc1NC(=O)C1=C(C)NC(C)=C(C(=O)Nc2ccccc2OC)C1c1c(Cl)cccc1Cl
inactive: [1] 15.6% | [2] 3.75% | [3] -11.8% | [4] -6.05% | [5] 0.2% | [6] 26.6%

O=C(O)C1CCc2ccccc2C1 (stereo not given)
inactive: [1] 15.4% | [2] 4.05% | [3] 9.85% | [4] -0.45% | [5] -2.4% | [6] 2.95%

CC(=O)Nc1ccc(S(=O)(=O)CCS(=O)(=O)c2ccc(NC(C)=O)cc2)cc1
inactive: [1] 7.35% | [2] 4.7% | [3] -16.1% | [4] -6.15% | [5] 3.65%

CCN1CCCC(Cl)C1 (stereo not given)
inactive: [1] 12.8% | [2] -41% | [3] 14.7% | [4] -0.5%

c1cc[n+]2cc3c(ccc4cc5cccc[n+]5cc43)cc2c1
inactive: [1] 17.4% | [2] 11.1% | [3] 31.4% | [4] 58% | [5] -2.3%

CC(=O)N(Cl)c1ccc(N=Nc2ccccc2)cc1F
inactive: [1] 24.5% | [2] 15.1% | [3] 32.5% | [4] -9.7% | [5] -7.7%

Nc1ccc(CC(N)C(=O)O)cc1 (stereo not given)
inactive: [1] -2.7% | [2] -12.8% | [3] -22.3% | [4] -5.6% | [5] -6.55% | [6] -13.3%

COc1ccc(C=O)c(Br)c1O
inactive: [1] -0.65% | [2] -6.85% | [3] -14.2% | [4] 22.4% | [5] -12.3%

NC(CSSCC(NC(=O)CNC(=O)OCc1ccccc1)C(=O)O)C(=O)O (stereo not given)
inactive: [1] -13.3% | [2] -38% | [3] -11.2% | [4] -62.8% | [5] -1.05%

CC1(C)OC(C2SCCS2)C2OC(=O)C(O[Si](C)(C)C(C)(C)C)C2O1 (stereo not given)
inactive: [1] 18.2% | [2] 16.2% | [3] 2.75% | [4] 0.9% | [5] -2.6%

CCc1cccc(C)c1N1C(=O)C(=O)C(c2nc3ccccc3o2)C(=O)C1=O
inactive: [1] 33.8% | [2] 17.9% | [3] 19.7% | [4] 16% | [5] -4.55%

COc1ccc(CN2CCCN(Cc3ccc(OC)cc3OC)C2c2cc(OC)ccc2OC)c(OC)c1
inactive: [1] -0.85% | [2] -0.85% | [3] 1.3% | [4] 10.5% | [5] -1.85%

CC(C)=CCCC(C)C=O (stereo not given)
inactive: [1] -11.6% | [2] -41.2% | [3] -19.4% | [4] 4% | [5] -20.1%

Nc1n[nH]c(CCCCc2nc(N)n[nH]2)n1
inactive: [1] -23.2% | [2] -24.4% | [3] -2.55% | [4] -39.8% | [5] -4.25% | [6] -1.9%

CC(NC(C)c1ccccc1)c1ccccc1 (stereo not given)
inactive: [1] 6.05% | [2] 0.05% | [3] -5.6% | [4] -7.3% | [5] 3.3% | [6] -1.35%
